Only some compounds are listed: those with a hit (about 2.2% of all), similar ones and a draw of the others.
Rce1 inh: yeast Rce1p protease inhibitors, primary screen, biochemical, fluorescence, cell-free homogeneous | AID 2563, 2010 | yeast membranes, quenched prenylated peptide cleavage fluorescence | CAAX prenyl protease 2 (Saccharomyces cerevisiae (strain ATCC 204508 / S288c)), Q03530 | actives 0.27% (n = 290,000) | calls only;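 active = fall in fluorescence gain of 50% or more versus controls, with final raw signal at or below 3038400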;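 note: plate controls were neutral control wells for no effect and wells lacking membranes for full effect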
PfM18AAP inh: PfM18AAP inhibitors, malaria aminopeptidase, primary screen, biochemical, QFRET, recombinant enzyme. M18 aspartyl aminopeptidase (Plasmodium falciparum 3D7). H-Glu-NHMec fluorogenic cleavage. inhibition, % at 7.35 µM. actives 1.2% (n = 290,000). AID 1822, 2009;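 active = inhibition above the campaign mean inhibition over all tested compounds plus 3 SD, cut at about 28% in these data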;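 note: 0% = plate median of test compound wells and 100% = 2 mM ZnCl2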
NPR1 activator: GC-A stimulated cGMP production enhancers – HEK293 GC-A cells, cGMP TR-FRET, EC30 ANP, primary screen; Atrial natriuretic peptide receptor 1 (Homo sapiens), P16066; 0% at EC30 ANP, 100% saturating ANP; activation, % at 10 µM; actives 0.14% (n = 370,000); AID 1671463, 2021; in the data active = activation above about 40%
PLC-beta3 inh: human PLC-beta3 inhibitors, primary screen, biochemical, fluorescence | 1-phosphatidylinositol 4,5-bisphosphate phosphodiesterase beta-3 (Homo sapiens), Q01970 | AID 720704, 2013 | actives 0.18% (n = 370,000) | inhibition, % at 12.2 µM | Purified PLC-beta3, fluorogenic substrate;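 note: 0% = median of compound wells on plate and 100% = full blocker control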
PLCg1 inh: PLC-gamma1 enzyme inhibitors, primary screen, biochemical, fluorescence, purified enzyme. inhibition, % at 12.2 µM. 1-phosphatidylinositol 4,5-bisphosphate phosphodiesterase gamma-1 (Homo sapiens), P19174. actives 0.84% (n = 370,000). fluorogenic substrate. AID 720700, 2013; in the data active = inhibition above about 9.5%
NPR2 activator: human GC-B receptor activators, primary screen, HEK293 GC-B cells, cGMP TR-FRET, EC30 CNP. Atrial natriuretic peptide receptor 2 (Homo sapiens), P20594. 0% at EC30 CNP, 100% saturating CNP. activation, % at 10 µM. actives 0.11% (n = 370,000). AID 1920062, 2024;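 active = activation at 10 µM reaching about 35% in either raw or pattern-adjusted values, limit read from the data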
PLCgamma1 ctr: PLC-gamma1 enzyme inhibitors, counter-screen for PLC-beta3 inhibitor project, biochemical, fluorescence. shares compounds with PLCg1 inh. purified PLC-gamma1, fluorogenic substrate. inhibition, % at 12.3 µM. actives 3.1% (n = 3,300); in the data active = inhibition above about 9.5%
PLCbeta3 conf: PLC-beta3 inhibitor confirmation, biochemical, fluorescence, purified enzyme; shares compounds with PLCg1 inh; inhibition, % at 12.3 µM; fluorogenic substrate fluorescence; actives 1% (n = 3,300)
Active calls of the source: *; i = inactive; . = no result given. Cut-off read from the data, not from the text of the source, unless noted: active = inhibition above about 11%; inactive = the rest.

SMILES	Rce1 inh	PfM18AAP inh	NPR1 activator	PLC-beta3 inh	PLCg1 inh	NPR2 activator	PLCgamma1 ctr	PLCbeta3 conf
O=C(CSc1nnc(-c2cccc(Cl)c2)n1Cc1ccco1)Nc1ccc2c(c1)OCO2	.	.	-9.4	-1.3	-2.8	1.3	.	.
COc1cccc(-c2nnc(SCC(=O)OC(C)C)n2-c2ccc(Cl)cc2)c1	.	.	-30.9	-0.4	0.0	-29.2	.	.
COC(=O)c1cc2c(c3c4cc(F)ccc4n(S(=O)(=O)c4ccc(C)cc4)c13)C(=O)N(Cc1ccc(C(F)(F)F)cc1)C2	.	.	0.3	-0.4	-2.3	-0.1	.	.
CC(C)C[C@H](NC1(C(=O)NCCc2c[nH]c3ccccc23)CCC1)C(=O)NCCCc1ccccc1	.	.	1.2	7.0	12.7*	-10.7	-7.3	-3.6
O=C(NNc1nc2cc3c(cc2s1)OCO3)c1cccc(F)c1	i	26.7	-2.7	-22.2	-18.3	-4.4	.	.
COc1cc(NC(=O)Nc2cccc3cccnc23)cc(OC)c1OC	i	-4.8	-0.6	1.6	15.4*	-11.7	-5.0	-2.5
COc1ccc(NC(=O)Cn2nnc(C(=O)NCc3ccc(C)cc3)c2N)cc1Cl	i	1.0	3.7	-5.9	12.8*	-1.8	-2.4	-2.2
NC1=C(Br)C(=O)c2ncccc2C1=O	.	.	-6.2	5.7	9.5*	-3.9	6.4	4.8
OC(COc1ccc(OCc2ccccc2)cc1)CN1CCOCC1 (stereo not drawn)	i	-4.0	2.0	8.6	9.7*	3.0	-2.6	1.7
Cc1ccc(NC(=O)CSc2ccccc2)cc1S(=O)(=O)N1CCCCC1	.	.	-0.7	-1.2	3.5	3.5	.	.
COc1ccc(C(=O)NN=C(Cc2ccccc2)Cc2ccccc2)cc1OC	i	-7.8	4.5	-5.3	11.1*	1.4	-5.4	-1.9
CC(C)C[C@H](NC(=O)c1nc[nH]c1C(=O)N1CCN(C(=O)OC(C)(C)C)CC1)C(=O)OCc1ccccc1	i	10.2	-2.8	4.8	10.4*	-0.1	2.7	3.6
N#Cc1c(NC(=S)NC(=O)c2ccccc2)sc2c1CCC2	i	8.3	3.8	-0.5	-1.1	-2.5	.	.
Cc1cc(C)cc(N(CC(=O)Nc2cc(C)ccc2C)S(=O)(=O)c2c(C)[nH]c(=O)[nH]c2=O)c1	i	-3.3	-0.2	-7.5	10.3*	7.4	-4.2	-5.2
O=C(CN1CCN(C(=O)N2CCCCC2)CC1)Nc1ccc(F)cc1	i	3.0	8.8	-1.9	10.8*	6.0	0.5	-5.8
COC(=O)Nc1cc([N+](=O)[O-])ccc1OC	i	1.3	0.4	4.3	10.0*	2.3	0.2	5.5
C=CCn1c(C)cc(C(=O)CN2NS(=O)(=O)c3ccccc3C2=O)c1C	.	-7.4	-0.6	4.3	2.2	-7.3	.	.
O=C(Nc1cc(C(F)(F)F)ccc1N1CCOCC1)c1ccccc1	i	-12.3	5.1	-0.1	3.3	2.3	.	.
COc1ccc(OC)c(S(=O)(=O)NCCCN2CCOCC2)c1	.	.	0.6	-2.3	11.9*	-0.3	-6.9	-0.7
O=C(O)c1cccc(N2C(=O)c3cccnc3C2=O)c1	i	-6.7	3.1	4.4	-0.9	-7.9	.	.
Nn1c(SCC(=O)Nc2ccc(F)cc2)nnc1C1CCCCC1	i	1.2	-2.1	4.7	0.2	5.9	.	.
CCOC(=O)C1CCN(C(=O)c2ccc(Br)o2)CC1	i	2.6	2.2	5.3	10.2*	1.2	-6.2	-14.2
COc1ccc(Nc2cc(C)nc3nc(C)nn23)cc1Cl	i	-4.6	8.5	6.0	9.6*	6.5	-11.1	-4.4
Clc1ccccc1COc1ccc(/C=N/n2cnnc2)cc1	i	-4.2	-0.7	3.6	1.0	-3.0	.	.
O=C(N/N=C\c1ccc(Cl)cc1)C1=NOC2COC3(CCN(c4ccc([N+](=O)[O-])cc4)CC3)OCC12 (stereo not drawn)	i	6.5	0.4	12.9*	14.2*	2.6	-19.0	-24.3
SMILES	Rce1 inh	PfM18AAP inh	NPR1 activator	PLC-beta3 inh	PLCg1 inh	NPR2 activator	PLCgamma1 ctr	PLCbeta3 conf
COc1cccc(NC(=O)Nc2ccc(Cc3ccncc3)cc2)c1	i	0.2	4.7	2.3	4.0	-3.8	.	.
Cc1occc1C(=O)NCc1ccc2c(c1)OCO2	i	6.9	-8.3	4.4	10.6*	-12.0	-7.1	-0.8
COC(=O)[C@]12C[C@H](CC(=O)NCc3cccs3)C(=O)N(Cc3cccc4ccccc34)C1=C[C@H](C(C)(C)C)O[C@@H]2C	.	.	0.5	-58.6	5.3	-12.8	.	.
O=S(=O)(c1ccc(-c2csc(Nc3ccc(Br)cc3)n2)cc1)N1CCCC1	i	5.6	-4.2	-14.3	-8.9	-1.3	.	.
COc1ccc(CNCC(O)(c2ccc(F)cc2)c2ccc(F)cc2)cc1OC	i	-0.7	-37.0	-3.7	-1.2	-12.5	.	.
Cc1ccc(-n2nc3c(c2NC(=O)c2ccc4c(c2)OCO4)CS(=O)C3)cc1 (stereo not drawn)	i	-4.1	-4.9	6.4	11.2*	1.0	-2.7	2.9
COc1ccc(CC(N)c2csc(Nc3ccccn3)n2)cc1 (stereo not drawn)	.	.	-6.9	9.4	14.9*	-6.8	-0.1	1.7
Cc1ccc(SCc2cc(=O)n(C)[nH]2)cc1	i	6.5	1.5	5.8	10.9*	0.2	-1.7	-2.6
CCc1ccccc1NC(=O)CC1SCCNC1=O (stereo not drawn)	i	2.9	-0.7	2.9	11.0*	0.5	-6.6	-0.5
CCC(C(=O)OCC(=O)C1(O)CCC2C3CCC4=CC(=O)CCC4(C)C3C(O)CC21C)C(C)C (stereo not drawn)	.	.	8.2	2.6	2.4	5.0	.	.
CCSC1=C(C#N)C2(CCCCC2)C(C#N)C(=O)N1 (stereo not drawn)	i	-1.6	1.3	2.3	12.8*	1.1	-6.4	-4.7
C=CCC12C=C(OC)C(=O)C(C1=O)C(c1ccc(OC)cc1)C2C (stereo not drawn)	.	.	-0.4	-3.7	1.1	-7.1	.	.
CCC(Sc1nc(C)cc(C)n1)C(=O)Nc1cc(C)on1 (stereo not drawn)	i	-0.1	-2.5	10.9*	11.2*	0.6	-5.9	-1.2

Screens (PubChem BioAssay)
